In ChEMBL document CHEMBL3988442, “University of Dundee, Small-Polar-MMV Screening Library” (2021):
Hit rate of the full screen: of about 38,000 compounds, about 1,200 (3.2%) showed an effect of 50% or more. The median lay at about -58%. Shown is part of a subset that was picked to be rich in strong results.

Each compound was assayed on Plasmodium falciparum (assay: Calibr Malaria Delayed Death Assay SOP). Conditions: concentration 4.99e-06 (unit not given; other assays of the set use mol/L).
Assay type: functional, organism-based
Design: scale not given: in the data most compounds retested in dose-response had high values
`Cc1nonc1C1CCCN1Cc1ccc(C(=O)Nc2nccs2)cc1` (centres undefined) was tested, and the “Percent Effect” value was -15.94%. `Cc1ccc(CN(C)C(=O)CCn2c(=O)n(C)c3ccccc32)o1` was tested, and the “Percent Effect” value was -119.3%. For `Cc1nc(C2CCCNC2)cc(N(C)CCc2ccccc2)n1` (centres undefined), the “Percent Effect” value was 52.76%. With `CN1CCc2c1nc1c(c2N)CCC1` the “Percent Effect” value was -63.1%. For `COCCN(C)C[C@@H]1CCC[C@@H]2CN(Cc3ccc(OC)nc3)C[C@@H]21.O=C(O)C(F)(F)F.O=C(O)C(F)(F)F`, the “Percent Effect” value was 78.92%. `CCn1ncnc1C(C)Nc1cc(C2CC2)ncn1` (centres undefined) was tested, and the “Percent Effect” value was -128.7%. With `Cc1noc(C)c1CN1CCC2(CCN(Cc3cccc(F)c3)CC2)C1.O=C(O)C(F)(F)F.O=C(O)C(F)(F)F` the “Percent Effect” value was 66.34%. For `O=C(CCn1cccn1)NCC(c1cccs1)N1CCOCC1` (centres undefined), the “Percent Effect” value was -64.96%. `Cc1nc(NC(=O)c2nn(-c3ccc(F)cc3C)cc2O)n[nH]1` was tested, and the “Percent Effect” value was -112%. In the case of `CC1CCN(CCCNC(=O)c2ccc(N(C)S(C)(=O)=O)cc2Cl)CC1`, the “Percent Effect” value is reported as -35.22%. For `COc1ccc(-c2nc(CN3CCc4cnc(C)nc4C3)no2)cc1`, the “Percent Effect” value was -21.98%. For `c1cc(-c2cnccn2)cc(-c2ccn(CCCN3CCCCC3)n2)c1`, the “Percent Effect” value was 18.71%. In the case of `Cc1cccc(CN(Cc2ccccc2)Cc2nccs2)n1`, the “Percent Effect” value is reported as -42.32%. With `CN(C)c1ncccc1CNS(=O)(=O)c1cc(F)ccc1F` the “Percent Effect” value was -126.3%. `CC1Oc2c(cccc2C(=O)N2CCCCCC2)NC1=O` (centres undefined) was tested, and the “Percent Effect” value was -198.9%. `c1ccc(-n2cnnc2CCCN2CCOCC2)cc1` was tested, and the “Percent Effect” value was -26.23%. In the case of `CN1CCC(N(C)CCC(=O)N2CCC(CCc3ccccc3)CC2)C1` (centres undefined), the “Percent Effect” value is reported as 17.74%. In the case of `Cc1nc(CN2CC[C@H](OCC3CC3)[C@@H]2Cc2cccnc2)cs1.O=C(O)C(F)(F)F.O=C(O)C(F)(F)F`, the “Percent Effect” value is reported as 60.39%. In the case of `Cc1c(COC(C)C)cccc1NC(=O)N1CC[C@H](O)C1`, the “Percent Effect” value is reported as -81.26%. For `CN(Cc1cnc(N)nc1)CC1CCCN(CCc2ccc(Cl)cc2)C1` (centres undefined), the “Percent Effect” value was -42.11%. `O=C1CC(N2CCN(c3ccccc3O)CC2)C(=O)N1Cc1cccs1` (centres undefined) was tested, and the “Percent Effect” value was -172.2%. `CN1CCN(Cc2ccccc2CNC(=O)c2ccc(Br)cc2F)CC1` was tested, and the “Percent Effect” value was 47.71%. For `Nc1nc(CC(=O)N2CCCC(CCc3cccc(F)c3)C2)cc(=O)[nH]1` (centres undefined), the “Percent Effect” value was -43.06%. `Cc1cc(CNC(=O)NCc2ccccc2N2CCOCC2)no1` was tested, and the “Percent Effect” value was -32.16%. With `Cc1noc(C)c1CNCC1CCN(CC(O)c2ccccc2)CC1` (centres undefined) the “Percent Effect” value was 41.75%. `CN(C)C1(CNC(=O)c2c(O)cc(Cl)cc2Cl)CCOCC1` was tested, and the “Percent Effect” value was -157.7%. With `CCCc1nnc(N2CCC3(CC2)CN(C)C(=O)O3)o1` the “Percent Effect” value was -93.43%. With `Cl.Cl.NCC1[C@H]2CN(CCc3ccccc3)C[C@@H]12` (some centres undefined) the “Percent Effect” value was 86.43%. With `c1c(CN2CCOCC2)nc2n1CCN(C1CCOCC1)C2` the “Percent Effect” value was -53.44%. With `CC(OCC1CC1)C(=O)NCCC(=O)Nc1ccccn1` (centres undefined) the “Percent Effect” value was -13.51%. With `Cc1nn(C)c2c(N3CCC(C)CC3)nc(C3CC3)nc12` the “Percent Effect” value was -7.534%. In the case of `CC(C)N1[C@H](Cn2cccn2)C[C@@H]2CN(Cc3ccoc3)CC[C@@H]21.O=C(O)C(F)(F)F.O=C(O)C(F)(F)F.O=C(O)C(F)(F)F`, the “Percent Effect” value is reported as 39.12%. With `CN(C)c1ncc(CNC(=O)Nc2ccccc2F)n1C` the “Percent Effect” value was -31.3%. With `CN(CC(=O)Nc1cccc(F)c1)Cc1nc(N)nc(N(C)C)n1` the “Percent Effect” value was -117.7%. For `CCN(CC)C(CNCc1ccc(O)cc1)c1ccco1` (centres undefined), the “Percent Effect” value was 37.38%. With `CCC(CO)NCc1ccc(-c2ccc(Br)cc2)o1.Cl` (centres undefined) the “Percent Effect” value was 45.11%. In the case of `Fc1ccccc1CN1CCCN(c2ncnc3[nH]ccc23)CC1`, the “Percent Effect” value is reported as -95.46%. For `CCOC(=O)N1CCN(C(=O)CCn2ccc3c(OC)cccc32)CC1`, the “Percent Effect” value was -55.78%. With `Cc1cc(C)n(CC(C)NCCn2nc(C)c(Cl)c2C)n1` (centres undefined) the “Percent Effect” value was -54.04%. With `c1cc(-c2cn3nccc3nc2C2CCCCC2)nc(N2CCCC2)n1` the “Percent Effect” value was -1.044%. With `CC(C)C(NC(=O)NCCNc1ccccn1)c1cccs1` (centres undefined) the “Percent Effect” value was 11.18%. With `O=C(NCCc1nnc2n1CCC2)NC1(c2cccc(F)c2)CC1` the “Percent Effect” value was -62.64%. For `Cc1ccc(N2C[C@H]3CCC[C@@H](CN(C)C)[C@H]3C2)nn1.O=C(O)C(F)(F)F`, the “Percent Effect” value was -59.72%. `COc1ccc(CNC(=O)C2=NN(c3ccc(C)cc3)C(=O)CN2)cc1` was tested, and the “Percent Effect” value was 74.74%. `O=C(COc1ccccc1Br)N1CCOc2ccncc21` was tested, and the “Percent Effect” value was -65.13%. For `COCCN1CC2(CCCN(c3ncc(Cl)cc3F)C2)CCC1=O` (centres undefined), the “Percent Effect” value was -14.43%. In the case of `O=C(Cc1ccccc1Cl)NCC1CCN(Cc2ccsc2)CC1`, the “Percent Effect” value is reported as 33.59%. In the case of `COCCN1CC[C@@H](OC)[C@@H]1Cc1ccccc1.O=C(O)C(F)(F)F`, the “Percent Effect” value is reported as 1.708%. `CSCc1cc(F)ccc1CNCc1cccc(O)c1` was tested, and the “Percent Effect” value was 72.86%. `CN1CCN(S(=O)(=O)c2cccc(C#N)c2)c2ccc(F)cc21` was tested, and the “Percent Effect” value was -39.03%. `CN1CCN(S(=O)(=O)NCC2COc3ccccc3C2)CC1` (centres undefined) was tested, and the “Percent Effect” value was -15.69%. `Cc1c(C)n(CC(O)CN2CCN(CCO)CC2)c2c(Cl)cccc12.Cl` (centres undefined) was tested, and the “Percent Effect” value was 88.07%. For `Cc1ccc2nc(CN3CCC(O)(CN4CCCC4)CC3)cc(O)c2c1`, the “Percent Effect” value was -44.54%. With `c1cnc2ccc(C[C@@H]3CC[C@H](CN4CCCOCC4)O3)cc2c1` the “Percent Effect” value was 56.67%. With `O=C(c1scc2c1OCCO2)N1CCOC(Cc2cccc(F)c2)C1` (centres undefined) the “Percent Effect” value was -44.17%. With `O=C1NC(C(=O)NCc2cccnc2Oc2ccc(F)c(F)c2)CO1` (centres undefined) the “Percent Effect” value was -127.9%. For `CN(C)[C@@H]1CCN(c2ncc(F)cn2)[C@H]1Cc1ccccc1.O=C(O)C(F)(F)F.O=C(O)C(F)(F)F`, the “Percent Effect” value was 88.46%. In the case of `COc1ccc(C(N)=O)cc1NCc1nc(-c2cccs2)oc1C`, the “Percent Effect” value is reported as -37.05%. For `CC(O)CCN(C)C(=O)Nc1cccc(F)c1` (centres undefined), the “Percent Effect” value was -108.7%. `Cc1ccnn1CCN1CCCC2(CCC(=O)N(C3CCCC3)C2)C1` (centres undefined) was tested, and the “Percent Effect” value was -99.39%. `N#Cc1ccc(F)c(CNC(=O)NC(CO)c2ccccc2)c1` (centres undefined) was tested, and the “Percent Effect” value was -103.2%. `CC(=O)N1CCCN(S(=O)(=O)c2cc3ccccc3o2)CC1` was tested, and the “Percent Effect” value was -136.3%. In the case of `COc1c(CNC2CCN(c3ncccn3)CC2)c(C)nn1C`, the “Percent Effect” value is reported as -45.93%. In the case of `Cl.O=C1CC2(CCCNC2)C(=O)N1Cc1ccccc1` (centres undefined), the “Percent Effect” value is reported as -18.54%. For `Cc1cc(C(N)=O)c(N2C[C@@H](C)[C@@](C)(O)C2)nc1C`, the “Percent Effect” value was -47.89%. `CCC[C@H]1CN(Cc2cc(C)no2)C[C@@H]1NC(=O)C1(COC)CCC1` was tested, and the “Percent Effect” value was -58.42%. `CN(C)CC(C)(O)CNC(=O)Nc1sc2ccccc2c1Cl` (centres undefined) was tested, and the “Percent Effect” value was 61%. In the case of `O=C(CCC(=O)NCc1cccc(Br)c1)NCCN1CCCC1`, the “Percent Effect” value is reported as -111.7%. For `O=C(NCc1cccs1)[C@@H]1CC[C@@H]2[C@@H](CCN2CC2CCC2)O1.O=C(O)C(F)(F)F`, the “Percent Effect” value was 20.57%. In the case of `N#Cc1cccc(CN2CC[C@@H]3CO[C@@H](CN4CCCC4)[C@@H]3C2)c1.O=C(O)C(F)(F)F.O=C(O)C(F)(F)F`, the “Percent Effect” value is reported as 9.568%. `COc1ccc(CCC2CCCCN2)cc1OC` (centres undefined) was tested, and the “Percent Effect” value was -120.3%. For `COCCN1CCC(NCc2cccc(C)c2)C1` (centres undefined), the “Percent Effect” value was -16.89%. For `Cc1nn(C)c(C)c1C1COCCN1c1ncncc1Br` (centres undefined), the “Percent Effect” value was -86.62%. For `Cc1cc(C)n(CC2CCCN2CC(=O)N(C)CCC#N)n1` (centres undefined), the “Percent Effect” value was -49.25%. With `Fc1ccc2[nH]c(C3CCCN3Cc3c[nH]cn3)nc2c1` (centres undefined) the “Percent Effect” value was 80.29%. With `CC(C)[C@H]1CN(C2Cc3ccccc3C2)C[C@@H]1NS(C)(=O)=O` the “Percent Effect” value was 31.34%. `CCc1nc(CN2CCCN(C(=O)CCCOC)CC2)cs1` was tested, and the “Percent Effect” value was -51.29%. `NC(=O)c1nc(-c2cccc(Cl)c2)oc1N` was tested, and the “Percent Effect” value was -143.3%. In the case of `O=C(N1CCCC(n2cncn2)C1)C1(c2cccc(F)c2)CCC1` (centres undefined), the “Percent Effect” value is reported as -129.3%. In the case of `CC(NCc1cn(CCC(N)=O)c2ccccc12)c1nncn1C` (centres undefined), the “Percent Effect” value is reported as -188.2%. `CCC(Nc1nc(CCN)nc2ccccc12)c1cccs1` (centres undefined) was tested, and the “Percent Effect” value was 62.16%. For `Cc1ccc(CN2CCC3(CCCN(C(=O)N(C)C)C3)C2)cc1` (centres undefined), the “Percent Effect” value was -64.1%. In the case of `Cc1occc1-c1nnc2n1NC(N)=C(C#N)S2`, the “Percent Effect” value is reported as -74.61%. For `COc1ccccc1CCN[C@@H]1c2ccccc2C2(CCNCC2)[C@H]1O`, the “Percent Effect” value was 81.73%. With `CO[C@@H]1CCN(c2ncc(F)cn2)[C@@H]2CN(Cc3cccnc3)C[C@@H]21.O=C(O)C(F)(F)F.O=C(O)C(F)(F)F.O=C(O)C(F)(F)F` the “Percent Effect” value was -59.6%. `O=C(NCc1c[nH]c(=O)[nH]c1=O)C1CCOc2ccccc2C1` (centres undefined) was tested, and the “Percent Effect” value was -114.6%. In the case of `Cc1nc[nH]c1-c1nccn1CCN1CCCC1=O`, the “Percent Effect” value is reported as -100.3%. For `COCCC(=O)N1CCC2(CN(Cc3cccc(Cl)c3)C2)C1`, the “Percent Effect” value was -141.8%. With `Fc1ccc(OCc2nnc([C@H]3CCN(Cc4ccccn4)C3)o2)cc1` the “Percent Effect” value was -10.02%. In the case of `CC(=O)N1CCC(C(=O)NCc2ncc(-c3ccccc3)o2)CC1`, the “Percent Effect” value is reported as -123.2%. For `Clc1cccc(N2CCC(NCc3ncc[nH]3)C2)c1` (centres undefined), the “Percent Effect” value was 65.12%. With `CCOC(=O)N1CCN(c2nc(CCN)nc3sc(C)c(C)c23)CC1` the “Percent Effect” value was 65.93%. With `Cc1cnn(CCNCc2ccc(F)cc2Cl)c1` the “Percent Effect” value was -82.03%. `COc1ccc(CNCC2CCN(CCO)CC2)cc1F` was tested, and the “Percent Effect” value was 57.05%.
